# According to PubChem BioAssay (NCI):
# This is part of a sample that, as a whole, favours compounds with a hit. Of some 83,000 tested, about 20% had one in any assay.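 Step 1: grow cells in 96-well plates. Step 2: add test compound at a single concentration. Step 3: incubate 48 h. Step 4: record percent growth.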 A number with no mark means an inactive call. The source made the active and inactive calls. The calls were made as follows: active = growth percent below 10; inactive = the rest.
# Experiments:
# Assay in all cases: NCI-60 one-dose screen, 48 h (100 = growth as untreated, 0 = no growth, -100 = all killed)
# NCI-H23 lung = details: 10 µM unless noted
# NCI-H226 lung = details: 10 µM unless noted
# NCI-H322M lung = details: 10 µM unless noted
# HOP-62 NSCLC = details: 10 µM unless noted
# NCI-H460 lung = details: 10 µM unless noted
# HOP-92 NSCLC = details: 10 µM unless noted
# NCI-H522 lung = details: 10 µM unless noted
# A549/ATCC NSCLC = details: 10 µM unless noted
# 786-0 renal = details: 10 µM unless noted
# COLO 205 colon = details: 10 µM unless noted
# DU-145 prostate = details: 10 µM unless noted
# K-562 leukemia = details: 10 µM unless noted
# MALME-3M melanoma = details: 10 µM unless noted
# MDA-MB-231 breast = details: 10 µM unless noted
# RXF 393 renal = details: 10 µM unless noted
# SF-268 CNS = details: 10 µM unless noted
# SF-295 CNS = details: 10 µM unless noted
# SF-539 CNS = details: 10 µM unless noted
# UACC-257 melanoma = details: 10 µM
# M14 melanoma = details: 10 µM unless noted
SMILES,growth (NCI-H23 lung),growth (NCI-H226 lung),growth (NCI-H322M lung),growth (HOP-62 NSCLC),growth (NCI-H460 lung),growth (HOP-92 NSCLC),growth (NCI-H522 lung),growth (A549/ATCC NSCLC),growth (786-0 renal),growth (COLO 205 colon),growth (DU-145 prostate),growth (K-562 leukemia),growth (MALME-3M melanoma),growth (MDA-MB-231 breast),growth (RXF 393 renal),growth (SF-268 CNS),growth (SF-295 CNS),growth (SF-539 CNS),growth (UACC-257 melanoma),growth (M14 melanoma)
CCOC(=O)c1c(NCC(=O)Nc2cccc([N+](=O)[O-])c2)sc2c1CCCC2,-70.8% (active),-58.1% (active),-29.2% (active),-48.4% (active),-51.5% (active),-24.7% (active),-67% (active),-13.8% (active),-32% (active),-56.2% (active),-15.2% (active),3.3% (active),-63.9% (active),-44% (active),-84.6% (active),-42.2% (active),-90.2% (active),-55.6% (active),-27% (active),-85.2% (active)
COc1ccc(-c2nc3cc(Cl)c(Cl)cc3n2CC(=O)N=Nc2c(O)[nH]c3ccc(Cl)cc23)cc1,21.2%,-8.97% (active),46.1%,0.657% (active),16.9%,-28% (active),37.6%,18.5%,24.7%,-3.46% (active),-10.9% (active),32.1%,-10.1% (active),29.8%,-48.2% (active),51.8%,4.56% (active),36%,71.9%,11.9%
O=C1Nc2ccc(Cl)cc2/C1=C/c1ccc(OCc2ccc(F)cc2)cc1,92.5%,96.4%,95.7%,107%,97.7%,85.6%,90.4%,91.1%,98.4%,99.4%,95.9%,78.4%,102%,95.2%,95.5%,92.7%,99%,96%,96.6%,98.1%
O=C1CSC(=O)N1Cc1cc2ccccc2nc1Cl,99.7%,102%,108%,101%,106%,94.5%,94.3%,99.6%,100%,109%,104%,99.8%,94.2%,103%,96%,99.1%,101%,108%,103%,103%
CCOC(=O)C1=C(C)Nc2nc3ccccc3n2C1c1ccccc1 (stereo not given),97%,104%,104%,100%,74.7%,95.7%,93.3%,92.7%,95.4%,104%,105%,76.1%,94.3%,95.8%,107%,102%,102%,96.9%,97.4%,102%
CC1COc2c(N3CCN(C)CC3)c(F)cc3c(=O)c(C(=O)N/N=C/c4cc[nH]c4)cn1c23 (stereo not given),41.1%,50%,65.7%,38%,0.46% (active),28%,13.8%,-5.87% (active),1.52% (active),54.4%,42%,-27.8% (active),-3.02% (active),44.4%,16%,59.1%,70.3%,38.5%,-74.5% (active),-79.8% (active)
O=C1NC(=O)c2c1c1c3ccccc3ccc1c1[nH]c3ccccc3c21,15.8%,12.2%,19.4%,1.2% (active),6.41% (active),35.9%,11.3%,23.5%,18.6%,28.8%,22.9%,9.34% (active),-15.2% (active),34%,-21.2% (active),5.68% (active),3.01% (active),18.4%,44.1%,15.9%
Cc1cc(Cl)cc(NS(=O)(=O)c2ccc(-c3cnc(C4CC4)o3)cc2)c1,35.7%,60.5%,46.7%,41.7%,16.2%,66.5%,17.9%,31.8%,49.4%,2.78% (active),24.7%,8.81% (active),65.4%,35.4%,-0.916% (active),61.7%,1.04% (active),6.15% (active),68.2%,13.1%
N#Cc1c(-c2cccs2)cc(-c2cnccn2)nc1SCC(=O)NNC(=S)Nc1ccc(F)cc1,108%,117%,97.3%,106%,105%,112%,95.5%,100%,99.3%,112%,109%,92.2%,127%,94.5%,141%,106%,106%,98.1%,112%,104%
CCOC(=O)C1=C(C)Nc2nnc(Nc3ccccc3)n2C1c1ccccc1 (stereo not given),72.4%,86.7%,91.2%,81.8%,-28.3% (active),82.4%,79.2%,48.9%,75.5%,88.9%,81.6%,57%,75.3%,65.7%,80%,81.9%,96.6%,-3.55% (active),97%,100%
CC(=O)Nc1nc2c(s1)C1=CC[C@H]3[C@@H]4CC[C@H](C(C)=O)[C@@]4(C)CC[C@@H]3[C@@]1(C)CC2,81.2%,94.8%,77.1%,62.8%,64.4%,105%,90.8%,51.7%,25%,57%,85.9%,8.05% (active),72.6%,57.7%,-29.3% (active),90.2%,-16.9% (active),40.2%,73.2%,87%
COc1cc(/C=C/C(=O)c2ccc(NC(=O)COc3cccc4cccnc34)cc2)cc(OC)c1OC,78.7%,88.7%,90.4%,114%,72.5%,90.1%,80.4%,87.1%,89%,100%,78.1%,34.1%,70.2%,73.7%,86.7%,81.6%,90.8%,72.3%,74.6%,91.4%
O=S(=O)(Nc1ccc(I)c(Cl)c1)c1ccc(-c2cnc(C3CC3)o2)cc1,33.8%,41.9%,46%,29%,12.6%,49%,24.7%,50.3%,41.7%,12%,19.5%,9.83% (active),49.4%,44.8%,2.46% (active),59.4%,12.2%,10.9%,69.9%,20.9%
CCCCCCNC(=O)Oc1ccc(/C(=C(/C)c2ccc(OC)cc2)c2ccc(OCCN3CCCC3)cc2)cc1,78.8%,96.6%,86.2%,88.4%,55.3%,62.8%,92.2%,73.3%,40.9%,76.2%,91.6%,6.93% (active),-13.6% (active),65.7%,61.9%,83.6%,46.8%,37.7%,2.85% (active),-35.5% (active)
O=C(CCCCCCN1CC(=O)N2[C@@H](c3cccc(Br)c3)c3[nH]c4ccccc4c3C[C@H]2C1=O)NO,43.1%,91.7%,42.2%,30.2%,26.4%,2% (active),8.55% (active),59.4%,46.6%,7.27% (active),24.2%,15.5%,29.3%,11.7%,-16.7% (active),24.9%,15.6%,32.2%,44.9%,27.4%
